The test system of assay [1] is Wnt5a (protein binding on small-molecule microarray). Kind of assay: small molecules binding Wnt5a protein – biophysical, small-molecule microarray, 635/667 nm fluorescence, primary screen (AID 1142).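 Note: fluorescence read at 667 nm with signal to noise per printed feature.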 The conditions noted are these: 635 nm fluorescence, higher = more signal.
Assay [2] in a line: ATP-based viability of Huh7 replicon cells – cell-based, CellTiter-Glo luminescence, basal, 48 h, cytotoxicity control for HCV replication inhibitor project, primary screen (AID 1143).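 Note: Huh7 hepatoma cells carrying a hepatitis C replication reporter with no stimulus; test concentration not given here.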 To be noted: higher = more signal, called active from +8 up or from −8 down. Background: In antiviral work, replicon cells carry a viral genome segment that copies itself.
Assay [3] can be described thus: Pseudomonas biofilm growth suppression – PAO1 strain, BacTiter-Glo luminescence, LB-PBS, primary screen (AID 1144). The conditions noted are these: P. aeruginosa PAO1 biofilm, 12 h, higher = more signal.
A short description of assay [4]: basal CRE-LacZ reporter activity in PC12 – cell-based, unstimulated, primary screen (AID 1145). To be noted: no forskolin, luminescence, 4.5 h, higher = more signal, called active from +8 up or from −8 down.
Assay [5] can be described thus: forskolin-driven CRE-LacZ activity in PC12 – cell-based, CRE-LacZ reporter, forskolin-stimulated, primary screen (AID 1146).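 Note: PC12 cells with 6xCRE LacZ reporter stimulated by forskolin 10 µM; beta-galactosidase reporter signal reflecting CREB driven transcription.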 The conditions noted are these: luminescence, 4.5 h, higher = more signal, called active from +8 up or from −8 down.
The target in assay [6] is Streptavidin (Streptomyces avidinii) (UniProt P22629). The experiment in a line: compounds binding control protein streptavidin – biophysical, small-molecule microarray, 635/667 nm fluorescence, artefact control for SMM compound annotation, primary screen (AID 1147).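 Note: signal reflects streptavidin binding to arrayed compounds as a control protein.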 The conditions noted are these: higher = more signal.
Sequence of Streptavidin (Streptomyces avidinii) (P22629 whole entry, looked up): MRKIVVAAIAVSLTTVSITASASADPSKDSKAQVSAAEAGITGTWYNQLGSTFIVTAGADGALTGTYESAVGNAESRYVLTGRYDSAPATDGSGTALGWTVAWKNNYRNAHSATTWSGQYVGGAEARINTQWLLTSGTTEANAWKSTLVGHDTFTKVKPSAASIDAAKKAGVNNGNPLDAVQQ
The nature of assay [7]: probe aInhba binding on compound microarray – biochemical, small-molecule microarray, 635/667 nm fluorescence, primary screen (AID 1148).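 Note: score merges 667nm spot fluorescence with signal-to-noise for antibody binding to printed compounds.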 The conditions noted are these: higher = more signal.
For assay [8], the target named is Torsin-1A (Homo sapiens) (UniProt O14656). Kind of assay: TOR1A wild-type binding on microarray – cell lysate, small-molecule microarray, lysate, 635/667 nm, primary screen (AID 1149). The conditions noted are these: COS7 hTOR1A-WT lysate, 635 nm fluorescence, higher = more signal.
Sequence of Torsin-1A (Homo sapiens) (O14656 whole entry, looked up): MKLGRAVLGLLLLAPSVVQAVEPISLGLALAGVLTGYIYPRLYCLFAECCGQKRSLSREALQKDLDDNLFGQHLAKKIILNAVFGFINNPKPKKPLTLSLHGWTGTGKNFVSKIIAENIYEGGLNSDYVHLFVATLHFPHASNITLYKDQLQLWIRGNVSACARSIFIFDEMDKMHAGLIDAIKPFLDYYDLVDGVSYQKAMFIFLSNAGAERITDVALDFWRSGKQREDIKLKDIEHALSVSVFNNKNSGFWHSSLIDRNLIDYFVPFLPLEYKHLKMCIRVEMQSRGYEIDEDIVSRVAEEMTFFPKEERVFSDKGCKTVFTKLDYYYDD
The target is the same in assay [9]. Kind of assay: torsin A mutant lysate binding on microarrays – cell lysate, small-molecule microarray, COS7 lysate, 635/667 nm fluorescence, primary screen (AID 1150).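 Note: score pools 667 nm emission and signal to noise measuring lysate protein binding.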 The conditions noted are these: COS7 hTOR1A mutant lysate, 635 nm fluorescence, higher = more signal.
Assay [10] concerns Sonic hedgehog protein (Shh). The experiment in a line: Sonic hedgehog microarray binding compounds – biochemical, small-molecule microarray, 635/667 nm fluorescence, primary screen (AID 1151).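 Note: Shh protein binding to compounds spotted on small-molecule microarray slides; score combines spot fluorescence intensity with signal-to-noise across triplicate slides.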 To be noted: 635 nm fluorescence, higher = more signal.
The nature of assay [11]: optical density shifts of acrAB sulA E. coli – strain DRC41, OD650, 48 h, E. coli filamentation inducer project, primary screen (AID 1152).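 Note: E. coli MC1000 strain DRC41 lacking acrAB efflux pump and sulA.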 To be noted: higher = more signal, called active from +8 up or from −8 down.
Assay [12] is described as follows: probe aLefty1 binding on compound microarray – biochemical, small-molecule microarray, 635/667 nm fluorescence, primary screen (AID 1153).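 Note: score merges spot fluorescence with signal-to-noise ratio from the scanned slide images.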 To be noted: higher = more signal.
Assay [13] is described as follows: plasmodial surface anion channel blockers, osmotic lysis – cell-based, P. falciparum Indochina, OD700, 1 h, primary screen (AID 1154). The conditions noted are these: P. falciparum Indochina infected RBC osmotic lysis, higher = more signal, called active from +8 up or from −8 down.
The nature of assay [14]: plasmodial surface anion channel blockers, osmotic lysis – cell-based, P. falciparum Indochina, OD700, 2 h, primary screen (AID 1155).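 Note: lysis reports solute entry through the parasite surface anion channel PSAC.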 To be noted: P. falciparum Indochina infected erythrocytes, higher = more signal, called active from +8 up or from −8 down.
Assay [15] in a line: changes in parasitized red cell lysis, either direction – P. falciparum Indochina, OD700, 3 h, PSAC antagonist project, primary screen (AID 1156). The conditions noted are these: P. falciparum-infected erythrocytes, osmotic lysis, higher = more signal, called active from +8 up or from −8 down.
Assay [16] can be described thus: plasmodial surface anion channel blockers, osmotic lysis – cell-based, P. falciparum Indochina, OD700, 18 h, primary screen (AID 1157). The conditions noted are these: P. falciparum Indochina infected erythrocytes, osmotic lysis OD700, 18 h; higher = more signal, called active from +8 up or from −8 down.
A short description of assay [17]: S6 kinase pathway phospho-S6 level changes – cell-based, A549, cytoblot, luminescence, serum-stimulated, primary screen (AID 1158).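 Note: serum-stimulated A549 lung adenocarcinoma cells; signal is phosphorylated S6 detected by cytoblot immunostaining with HRP secondary.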 The conditions noted are these: 5 h, higher = more signal.
For assay [18], the target named is NADPH oxidase 2 (Homo sapiens) (UniProt P04839). The experiment in a line: compounds shifting NOX2 Amplex Red fluorescence – cell-based, HEK293-NOX2, PMA-stimulated, NOX inhibitor project, primary screen (AID 1159). Note: test concentration not given here. To be noted: 45 min, higher = more signal, called active from +8 up or from −8 down.
Sequence of NADPH oxidase 2 (Homo sapiens) (P04839 whole entry, looked up): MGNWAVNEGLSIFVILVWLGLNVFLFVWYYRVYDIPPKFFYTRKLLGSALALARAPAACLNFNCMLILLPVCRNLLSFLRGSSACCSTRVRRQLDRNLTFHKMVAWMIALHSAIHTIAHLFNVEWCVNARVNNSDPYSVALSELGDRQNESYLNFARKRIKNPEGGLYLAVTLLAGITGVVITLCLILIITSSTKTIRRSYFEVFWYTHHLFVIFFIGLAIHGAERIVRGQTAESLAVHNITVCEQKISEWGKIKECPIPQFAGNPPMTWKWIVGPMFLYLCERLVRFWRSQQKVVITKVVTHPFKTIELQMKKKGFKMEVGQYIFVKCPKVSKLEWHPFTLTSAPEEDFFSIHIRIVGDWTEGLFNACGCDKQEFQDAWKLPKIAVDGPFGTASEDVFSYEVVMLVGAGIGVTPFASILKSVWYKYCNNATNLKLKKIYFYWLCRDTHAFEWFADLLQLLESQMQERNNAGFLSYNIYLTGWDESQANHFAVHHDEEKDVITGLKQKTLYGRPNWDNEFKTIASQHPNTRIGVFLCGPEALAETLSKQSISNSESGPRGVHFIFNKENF
Assay [19] deals with NADPH oxidase 4 (Homo sapiens) (UniProt Q9NPH5). The experiment in a line: compounds shifting NOX4 Amplex Red fluorescence – cell-based, HEK293-NOX4, tetracycline-induced, NOX inhibitor project, primary screen (AID 1160). The conditions noted are these: HEK293-NOX4, Amplex Red H2O2 fluorescence, 45 min; higher = more signal, called active from +8 up or from −8 down.
Sequence of NADPH oxidase 4 (Homo sapiens) (Q9NPH5 whole entry, looked up): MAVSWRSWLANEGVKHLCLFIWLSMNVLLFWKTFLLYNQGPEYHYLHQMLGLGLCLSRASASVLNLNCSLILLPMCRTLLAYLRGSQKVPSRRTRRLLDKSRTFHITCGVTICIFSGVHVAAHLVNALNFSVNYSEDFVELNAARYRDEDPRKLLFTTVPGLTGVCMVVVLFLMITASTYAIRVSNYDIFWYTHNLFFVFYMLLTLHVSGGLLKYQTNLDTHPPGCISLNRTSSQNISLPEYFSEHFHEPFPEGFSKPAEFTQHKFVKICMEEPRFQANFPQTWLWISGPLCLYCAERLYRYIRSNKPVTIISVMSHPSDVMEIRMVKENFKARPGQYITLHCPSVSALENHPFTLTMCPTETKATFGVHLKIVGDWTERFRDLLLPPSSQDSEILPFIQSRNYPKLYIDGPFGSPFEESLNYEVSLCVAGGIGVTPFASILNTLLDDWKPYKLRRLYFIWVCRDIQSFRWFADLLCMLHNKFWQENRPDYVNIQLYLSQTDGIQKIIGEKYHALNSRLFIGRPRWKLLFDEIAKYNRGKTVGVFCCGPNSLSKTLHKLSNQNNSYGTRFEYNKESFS
The target in assay [20] is NADPH oxidase 5 (Homo sapiens) (UniProt Q96PH1). The experiment in a line: compounds shifting NOX5 Amplex Red fluorescence – cell-based, HEK293-NOX5, NOX inhibitor project, primary screen (AID 1161). To be noted: HEK293-NOX5, ionomycin, 45 min, higher = more signal.
Sequence of NADPH oxidase 5 (Homo sapiens) (Q96PH1 whole entry, looked up): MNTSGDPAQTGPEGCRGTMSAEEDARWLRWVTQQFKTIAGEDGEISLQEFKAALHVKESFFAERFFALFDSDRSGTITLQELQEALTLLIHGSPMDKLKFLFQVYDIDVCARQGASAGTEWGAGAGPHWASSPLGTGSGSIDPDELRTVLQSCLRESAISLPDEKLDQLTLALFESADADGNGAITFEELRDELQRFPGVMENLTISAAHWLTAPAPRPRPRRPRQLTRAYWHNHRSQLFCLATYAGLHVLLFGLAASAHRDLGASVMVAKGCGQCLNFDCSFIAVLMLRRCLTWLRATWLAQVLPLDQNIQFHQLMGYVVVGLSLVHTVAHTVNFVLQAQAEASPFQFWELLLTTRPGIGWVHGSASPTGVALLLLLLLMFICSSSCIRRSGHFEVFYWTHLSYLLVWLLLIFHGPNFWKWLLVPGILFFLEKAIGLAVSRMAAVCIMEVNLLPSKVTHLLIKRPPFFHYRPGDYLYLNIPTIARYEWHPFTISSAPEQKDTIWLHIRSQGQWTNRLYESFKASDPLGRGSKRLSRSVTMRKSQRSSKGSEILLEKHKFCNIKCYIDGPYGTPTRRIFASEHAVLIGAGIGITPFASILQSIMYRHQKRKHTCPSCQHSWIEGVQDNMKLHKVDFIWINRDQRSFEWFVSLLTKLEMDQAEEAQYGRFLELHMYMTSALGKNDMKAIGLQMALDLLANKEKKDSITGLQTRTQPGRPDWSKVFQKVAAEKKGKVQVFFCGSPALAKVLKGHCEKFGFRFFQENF

Structures are written as SMILES. Active and inactive are the calls of the source. Unless noted, the rule behind the calls is not given here.

On to `CCOC(=O)[C@H](CC(C)C)NC(=O)CCC1CC(OC(=O)NCc2ccc3c(c2)OCO3)CC2(CCCC(COC(=O)NCCOc3ccccc3)O2)O1` (stereo not given in full), for which the composite z-score in assay [1] was 0.278; in [6], 0.282; in [7], -0.0719; in the assay with Torsin-1A (Homo sapiens) [8] it was 0.314; with Torsin-1A (Homo sapiens) [9] it was 0.387; in [10], 1.87. In assay [12], this compound displayed a composite z-score of 0.0882. The z-score in [2] is -0.705 (inactive); in assay [3], -0.393 (inactive); in assay [4], 0.293 (inactive); in assay [5], 0.179 (inactive); in [11], -0.832 (inactive); in assay [13] it was 0.339 (inactive). The z-score in assay [14] was -0.35 (inactive); in assay [15], -0.118 (inactive); in assay [16], -0.193 (inactive); in assay [17], 0.128; in [18] it was 1.02 (inactive); in assay [19], -1.63 (inactive). The z-score in assay [20] was -0.0957.
Turning to `CCN1C(=O)[C@H]2[C@H]3[C@H](O)[C@H](O)CC(=NNC(=O)OCc4ccccc4)[C@@H]3CC[C@H]2C1=O`, the composite z-score is 0.0743 in assay [1]; 0.131 in assay [6]; -0.0986 in [7]; -0.425 in the assay with Torsin-1A (Homo sapiens) [8]; 0.151 in the assay with Torsin-1A (Homo sapiens) [9]; 0.475 in assay [10]. Besides, the composite z-score in assay [12] came to 0.122. Besides, the z-score in assay [2] is 0.235 (inactive); in assay [3], 0.511 (inactive); in assay [4], -0.746 (inactive); in [5] it was -0.506 (inactive); in assay [11], -0.0098 (inactive); in assay [13], -0.0022 (inactive). Further, the z-score in [14] was -0.51 (inactive); in assay [15] it was -0.698 (inactive); in assay [16], -0.0637 (inactive); in [17], -0.376; in assay [18], 0.424 (inactive); in assay [19], 0.525 (inactive). The z-score in assay [20] amounted to 0.296.
Regarding `O=C1[C@H]2CCn3c(=O)n(Cc4cc5c(cc4Cl)OCO5)c(=O)n3[C@H]2[C@H](O)[C@@H]2O[C@H]12`, the composite z-score is -0.509 in [1]; -0.0064 in [6]; -0.215 in assay [7]; -0.22 with Torsin-1A (Homo sapiens) [8]; -0.343 in the assay with Torsin-1A (Homo sapiens) [9]; 0.853 in assay [10]. The compound further showed a composite z-score in assay [12] of -0.196. The z-score in [2] is -0.926 (inactive); in assay [3], 0.529 (inactive); in [4] it was -0.925 (inactive); in [5], -0.0963 (inactive); in assay [11], 0.709 (inactive); in assay [13] it was 0.439 (inactive). In addition, the z-score in assay [14] is -0.511 (inactive); in [15], -0.277 (inactive); in assay [16], -0.212 (inactive); in assay [17] it was 0.489; in assay [18], -0.664 (inactive); in assay [19] it was 0.135 (inactive). Besides, the z-score in assay [20] was found to be 0.336.
Regarding `O=C1C2=CC[C@H]3C(=O)N(Cc4ccccc4)C(=O)[C@H]3[C@H]2[C@H](O)[C@@H]2O[C@H]12`, the composite z-score was -0.134 in assay [1]; -0.0955 in [6]; -0.128 in [7]; 0.367 with Torsin-1A (Homo sapiens) [8]; 0.216 with Torsin-1A (Homo sapiens) [9]; -0.575 in assay [10]. In addition, in assay [12], the composite z-score was -0.379. Moreover, the z-score in [2] is -6.84 (inactive); in [3] it was 0.252 (inactive); in [4] it was 0.518 (inactive); in [5] it was 25 (active); in assay [11], -0.536 (inactive); in assay [13], 0.472 (inactive). Moreover, the z-score was 0.147 (inactive) in assay [14]; -0.178 (inactive) in assay [15]; 0.157 (inactive) in assay [16]; -0.451 in assay [17]; -1.41 (inactive) in assay [18]; 0.16 (inactive) in assay [19]. Also, the z-score in assay [20] was 0.44.

Source of the values: PubChem BioAssay.
